The first test has as its system PPARg DBDmut:RXRa IVT, anti-PPARg (DBD mutation: PPARg1 K132A/R137A, NR concentration 270 nM, RXRa partner concentration 90 nM). Kind of test: PBM binding z-score (relative to random genomic background probes); higher = stronger binding; sequences stand for … in GC…GCGATTGACAGCGTAGAATGAAGG
Summed up:
(§1)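 Binding z-scores take random background probes as their reference. They come from custom Agilent 4×180K protein-binding microarrays incubated 1 h with ligand-free nuclear receptor dimers, with antibodies against each partner (one per run) detecting binding. Scanned fluorescence was regression-normalized.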
On to CGAACGAGGTCATTGACAGGACAGTGAATAGTAA, for which the PBM binding z-score worked out at 2.22.

In turn, TCTAGTTGGTCACGGAGGGCACACACGACGGGTA returned a PBM binding z-score of 0.649.

The sequence AGAATGAGGTCATTAAGATCAGGGAATTGCGGTC gave a PBM binding z-score of 2.24.

As to CGCACTAGGTCATCCAGGACAGTGAATACATTGA, the PBM binding z-score was 2.66.

Turning to TAGCCTAGGTCATGCGGCCCAGTATAGTGTCGGC, the PBM binding z-score was -0.45.

Turning to GATACAGGGTCAGCTACAGGCCAGAGTATGGAAA, the PBM binding z-score turned out to be 0.112.

For the sequence ATCGAAAGGTCGACGCGGTGAGTATACACCGTTT, the PBM binding z-score came to 0.788.

With CCTGCTAGGTCATGGTCAGCGAATCTACAGTATG, the PBM binding z-score was -0.0271.

Regarding GCTGCTAGGTCAACTGATGGTCACCTAAAGCTCG, the PBM binding z-score was -0.0462.

CCGACTGGGGCAAGGTCACCATAACGCACAGCCA: the PBM binding z-score is 0.00337.

TCTCGGAGGACACCAAAGGTCAGAGCTCGACATC yielded a PBM binding z-score of -0.171.

Turning to AGTCAAAGTGCATCTAGGTAACGTAAGATATGCT, the PBM binding z-score stood at 0.878.

CCTACTGGGCCAAAAAGTTCATTGATGCCGATAA displayed a PBM binding z-score of -1.13.

ATTTGTAGGTTACATCCGGGTCATTCAGGCTATG registered a PBM binding z-score of 3.31.

With CGAACTAGGTCACCCAGGACAGTGAATACATTGA, the PBM binding z-score stood at 3.12.

CGTCCGAGGTCATAGGAGGTCAGTGAAGACAGAT returned a PBM binding z-score of 1.87.

As for CCTAGTTGTTCAGGAGGTCACACACCGGATATGA, the PBM binding z-score stood at 1.15.

For the sequence CGAACTACGTCATCCAGGACAGTGAATACATTGA, the PBM binding z-score amounted to 0.664.

Take AATAAAGGGTCATCGTAGGCCAGAGTACGCACAG: the PBM binding z-score amounted to 1.5.

Sequence CGTCAAAGTCCAAGGTAACGTAACAGAAAGCAGC returned a PBM binding z-score of 0.185.

With TAGCCTAGGTCATACAGGGGCCAGTATAGAAAGC, the PBM binding z-score is 0.2.

Regarding CGAACAAGGTCATTGACAGGACAGTGAATAGTAA, the PBM binding z-score was 1.05.

Regarding ATATGTAGGTTAGCTGGGGTCATTCACACTAGGC, the PBM binding z-score was 2.75.

Take CGTCCAAGGACAATGCTAGGTCAGTGAAAGCATT: the PBM binding z-score was -1.55.

In turn, CGAACGAGGTCATGAGTTGATAGCAAATGCCGAT showed a PBM binding z-score of 1.73.

AGAATGAGGTCAAGATCAGGGAAACAGAATACAT gave a PBM binding z-score of 2.94.

The sequence CGTCCAAGGTTAAGGTCAGTGAAAGAGACTCGAA returned a PBM binding z-score of -0.847.

With CATACAGGGTCGGCTAGGCCAGAGTAGGGACGGC, the PBM binding z-score is -0.399.

Sequence CCTACTGGGCCAAAGAGGTCATTGATGCCGATAA had a PBM binding z-score of -0.355.

For the sequence AGTCAAAGTTTATCTAGGTAACGTAAGATATGCT, the PBM binding z-score came out at 1.23.

The sequence TAGCCTAGGTCATGCGGGACAGTATAGTGTCGGC yielded a PBM binding z-score of 0.574.

On to ACTTAAGGGTCAACGAGGTTATAGCACGCGTATA, for which the PBM binding z-score was 2.52.

The sequence TAGCCTAGTTCATTCAGGGGCCAGTATAGAAAGC came in with a PBM binding z-score of -0.019.

CGAACAAGGTCATCCAGGACAGTGAATACATTGA had a PBM binding z-score of 3.54.

Take CGTCCGAGGTCAAGGTCAGTGAAAGAGACTCGAA: the PBM binding z-score is 0.688.

For TAGCCGAGGTCATTCAGGGGCCAGTATAGAAAGC, the PBM binding z-score is 1.06.

As for CCTACTCGGCCAAAAAGGTCATTGATGCCGATAA, the PBM binding z-score is -0.62.

Sequence CCTTACGGGTCCCTCCAGGTTATAGCATCGGAGT yielded a PBM binding z-score of -1.12.

With AACGAAAGGTCGAAGGTGAGTATACCCACCCGAA, the PBM binding z-score turned out to be 0.625.

For a further test, the system named is PPARg DBDmut IVT, anti-PPARg (DBD mutation: PPARg1 K132A/R137A, NR concentration 270 nM). The description is as above. Summed up: as §1
On to CGAACGAGGTCATTGACAGGACAGTGAATAGTAA, for which the PBM binding z-score is 0.785.

Turning to TCTAGTTGGTCACGGAGGGCACACACGACGGGTA, the PBM binding z-score came out at 0.752.

As to AGAATGAGGTCATTAAGATCAGGGAATTGCGGTC, the PBM binding z-score turned out to be 0.816.

Take CGCACTAGGTCATCCAGGACAGTGAATACATTGA: the PBM binding z-score came out at 1.65.

The sequence TAGCCTAGGTCATGCGGCCCAGTATAGTGTCGGC returned a PBM binding z-score of -0.404.

In turn, GATACAGGGTCAGCTACAGGCCAGAGTATGGAAA registered a PBM binding z-score of -0.146.

Regarding ATCGAAAGGTCGACGCGGTGAGTATACACCGTTT, the PBM binding z-score was 0.177.

Regarding CCTGCTAGGTCATGGTCAGCGAATCTACAGTATG, the PBM binding z-score is -0.639.

In the case of GCTGCTAGGTCAACTGATGGTCACCTAAAGCTCG, the PBM binding z-score is -0.599.

The sequence CCGACTGGGGCAAGGTCACCATAACGCACAGCCA returned a PBM binding z-score of -0.825.

As to TCTCGGAGGACACCAAAGGTCAGAGCTCGACATC, the PBM binding z-score is -0.615.

As to AGTCAAAGTGCATCTAGGTAACGTAAGATATGCT, the PBM binding z-score was 0.653.

In turn, CCTACTGGGCCAAAAAGTTCATTGATGCCGATAA registered a PBM binding z-score of -0.236.

The sequence ATTTGTAGGTTACATCCGGGTCATTCAGGCTATG gave a PBM binding z-score of 2.1.

CGAACTAGGTCACCCAGGACAGTGAATACATTGA gave a PBM binding z-score of 2.38.

Consider CGTCCGAGGTCATAGGAGGTCAGTGAAGACAGAT, for which the PBM binding z-score worked out at 0.417.

Sequence CCTAGTTGTTCAGGAGGTCACACACCGGATATGA had a PBM binding z-score of 0.86.

The sequence CGAACTACGTCATCCAGGACAGTGAATACATTGA had a PBM binding z-score of 1.1.

Sequence AATAAAGGGTCATCGTAGGCCAGAGTACGCACAG came in with a PBM binding z-score of 1.46.

CGTCAAAGTCCAAGGTAACGTAACAGAAAGCAGC: the PBM binding z-score was found to be 0.896.

On to TAGCCTAGGTCATACAGGGGCCAGTATAGAAAGC, for which the PBM binding z-score was -0.11.

CGAACAAGGTCATTGACAGGACAGTGAATAGTAA displayed a PBM binding z-score of 0.903.

Consider ATATGTAGGTTAGCTGGGGTCATTCACACTAGGC, for which the PBM binding z-score amounted to 2.29.

Turning to CGTCCAAGGACAATGCTAGGTCAGTGAAAGCATT, the PBM binding z-score was -0.865.

As for CGAACGAGGTCATGAGTTGATAGCAAATGCCGAT, the PBM binding z-score amounted to 1.44.

As for AGAATGAGGTCAAGATCAGGGAAACAGAATACAT, the PBM binding z-score was 2.9.

CGTCCAAGGTTAAGGTCAGTGAAAGAGACTCGAA came in with a PBM binding z-score of -0.494.

In turn, CATACAGGGTCGGCTAGGCCAGAGTAGGGACGGC registered a PBM binding z-score of -0.0958.

The sequence CCTACTGGGCCAAAGAGGTCATTGATGCCGATAA displayed a PBM binding z-score of -0.682.

Consider ATATGTAGGTTAGGGTCAGTCAGAAAGTAGGGAA, for which the PBM binding z-score came to 1.66.

AGTCAAAGTTTATCTAGGTAACGTAAGATATGCT displayed a PBM binding z-score of 1.54.

TAGCCTAGGTCATGCGGGACAGTATAGTGTCGGC returned a PBM binding z-score of 0.484.

In turn, ACTTAAGGGTCAACGAGGTTATAGCACGCGTATA displayed a PBM binding z-score of 3.33.

TAGCCTAGTTCATTCAGGGGCCAGTATAGAAAGC came in with a PBM binding z-score of 0.583.

In turn, CGAACAAGGTCATCCAGGACAGTGAATACATTGA returned a PBM binding z-score of 2.64.

CGTCCGAGGTCAAGGTCAGTGAAAGAGACTCGAA registered a PBM binding z-score of -0.148.

In turn, TAGCCGAGGTCATTCAGGGGCCAGTATAGAAAGC gave a PBM binding z-score of 1.57.

CCTACTCGGCCAAAAAGGTCATTGATGCCGATAA: the PBM binding z-score was -0.0585.

CCTTACGGGTCCCTCCAGGTTATAGCATCGGAGT displayed a PBM binding z-score of -1.29.

Regarding AACGAAAGGTCGAAGGTGAGTATACCCACCCGAA, the PBM binding z-score is -0.0943.

These data come from the supplement of paper PMC6555819.
